PubChem BioAssay (Tox21)
Unmarked numbers belong to inactive results. Results filed as inconclusive are left out. Where a call stands in place of a potency, no number is given. Calls of active or inactive are those of the source. Unless noted, the call rests on the fitted dose curve.

Legend:
[1] = Nuclear factor erythroid 2-related factor 2/antioxidant responsive element (Nrf2/ARE) small molecule agonists: qHTS cell viability counter screen in human keratinocytes (AID 1919968; active means well fitted curve in the direction sought with a large enough effect in the repeat runs; an effect the other way counts as inactive or inconclusive; further: nearly all actives have a fitted effect of over 55% in size)
How it was run: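 KeratinoSens cells (HaCaT keratinocytes stably carrying an ARE-luciferase reporter) were seeded at 1,500 cells/well and rested 5 h at 37 C/5% CO2. They were then exposed to compounds in DMSO for 23 h. Viability was read by CellTiter-Fluor fluorescence after 1 h.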

[2] = Nuclear factor erythroid 2-related factor 2/antioxidant responsive element (Nrf2/ARE) small molecule agonists: luciferase reporter gene qHTS assay in human keratinocytes (AID 1919969); further: nearly all actives have a fitted effect of over 35% in size; further: potency means the concentration at half of the fitted maximal effect
[3] = biological target: Gonadotropin-releasing hormone receptor (Homo sapiens) (UniProt P30968); assay: Human gonadotropin-releasing hormone receptor (GnRHR) small molecule agonists, calcium flux assay in GnRHR-HEK293 cells (AID 1920063); further: nearly all actives have a fitted effect of over 35% in size
Gonadotropin-releasing hormone receptor (Homo sapiens), sequence (P30968 whole entry, looked up): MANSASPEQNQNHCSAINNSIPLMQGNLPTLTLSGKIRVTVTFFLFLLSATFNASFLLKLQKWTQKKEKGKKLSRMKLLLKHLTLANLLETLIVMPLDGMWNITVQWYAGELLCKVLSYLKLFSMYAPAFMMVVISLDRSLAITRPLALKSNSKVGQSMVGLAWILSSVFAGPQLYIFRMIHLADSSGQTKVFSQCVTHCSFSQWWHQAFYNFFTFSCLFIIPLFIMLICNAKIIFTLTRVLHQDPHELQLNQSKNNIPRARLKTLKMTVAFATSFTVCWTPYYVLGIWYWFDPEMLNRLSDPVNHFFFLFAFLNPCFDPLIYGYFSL
How it was run: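 HEK293 cells stably expressing human GnRHR were plated 18 h at 37 °C, loaded with calcium dye 1 h at 37 °C, then given compound in agonist mode; fluorescence (Ex/Em 480/540) read kinetically for 3 min at 1 s intervals.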

[4] = biological target: KiSS-1 receptor (Homo sapiens) (UniProt Q969F8); assay: Human kisspeptin (KISS1R) small molecule agonists, calcium flux assay in KISS1R-HEK293 cells (AID 1920064; active means well fitted curve in the direction sought with a large enough effect in the repeat runs; an effect the other way counts as inactive or inconclusive)
KiSS-1 receptor (Homo sapiens), sequence (Q969F8 whole entry, looked up): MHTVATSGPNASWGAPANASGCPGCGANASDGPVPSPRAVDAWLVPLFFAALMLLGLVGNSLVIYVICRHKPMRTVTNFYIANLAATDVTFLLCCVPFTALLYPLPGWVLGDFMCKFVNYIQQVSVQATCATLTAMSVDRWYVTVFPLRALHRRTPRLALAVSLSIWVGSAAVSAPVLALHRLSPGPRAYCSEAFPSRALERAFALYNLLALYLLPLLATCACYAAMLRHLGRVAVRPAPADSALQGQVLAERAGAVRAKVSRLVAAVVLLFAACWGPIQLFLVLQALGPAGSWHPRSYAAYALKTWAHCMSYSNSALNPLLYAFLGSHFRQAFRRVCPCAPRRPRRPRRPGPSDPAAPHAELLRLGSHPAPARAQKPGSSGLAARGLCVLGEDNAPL
How it was run: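 HEK293 cells stably expressing human KISS1R were plated 18 h at 37 °C, loaded with calcium dye for 1 h at 37 °C, then given compound by pin tool. Fluorescence (Ex/Em 480/540) was read kinetically for 3 min.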

[5] = G protein-coupled receptor (GPCR) small molecule agonists, calcium flux assay: HEK293 wild type cell line counter screen (AID 1920065)
How it was run: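 Cells were plated and cultured 18 h at 37 C/5% CO2, then loaded with calcium dye for 1 h at 37 C. Compounds in DMSO were pin-transferred in agonist mode, and fluorescence (Ex/Em 480/540) was read kinetically for 3 min at 1 s intervals.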

[6] = p53 small molecule agonists, cell-based qHTS assay with human liver microsomes (AID 1963577);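 further: p53 response element beta-lactamase reporter cells with liver microsomes plus NADPH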
How it was run: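 Metabolically competent format: test substances, human liver microsomes and NADPH (both 0.5 mg/mL final) incubated with p53RE-bla cells 16 h at 37 C. Beta-lactamase reporter signal then quantified by fluorescence.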

[7] = p53 small molecule agonists, cell-based qHTS assay with rat liver microsomes (AID 1963578)
How it was run: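 Each plate received p53RE-bla cells, then compound, then rat liver microsomes and NADPH (both 0.5 mg/mL final). Plates were held 16 h at 37 C, and beta-lactamase activity was detected with LiveBLAzer over 2 h.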

[8] = p53 small molecule agonists, cell-based qHTS assay with human liver microsomes: qHTS cell viability counter screen (AID 1963579); further: nearly all actives have a fitted effect of over 45% in size
How it was run: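 Tox21 library compounds, delivered from DMSO stocks, were tested on p53RE-bla cells together with 0.5 mg/mL human liver microsomes and 0.5 mg/mL NADPH (final) over 16 h at 37 C; CellTiter-Glo luminescence served as the cytotoxicity measure.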

[9] = p53 small molecule agonists, cell-based qHTS assay with rat liver microsomes: qHTS cell viability counter screen (AID 1963580); further: nearly all actives have a fitted effect of over 45% in size
How it was run: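 p53RE-bla HCT-116 cells (4,000/well) rested 5 h at 37 C, then given Tox21 compounds in DMSO with rat liver microsomes (0.5 mg/mL final) plus NADPH (0.5 mg/mL final) for 16 h at 37 C. Viability read by CellTiter-Glo luminescence after 30 min at room temperature.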

[10] = p53 small molecule agonists, cell-based qHTS assay: qHTS cell viability counter screen (AID 1963581); further: nearly all actives have a fitted effect of over 45% in size
How it was run: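 p53RE-bla HCT-116 cells were exposed to compounds for 16 h at 37 C; after the beta-lactamase FRET read in the same wells, CellTiter-Glo was added and luminescence (intracellular ATP) read after 30 min at room temperature.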

[11] = biological target: 5-hydroxytryptamine receptor 2A (Homo sapiens) (UniProt P28223); assay: 5-hydroxytryptamine receptor 2A (HTR2A) small molecule antagonists, cell-based qHTS assay (AID 1963586); further: nearly all actives have a fitted effect of over 45% in size
5-hydroxytryptamine receptor 2A (Homo sapiens), sequence (P28223 whole entry, looked up): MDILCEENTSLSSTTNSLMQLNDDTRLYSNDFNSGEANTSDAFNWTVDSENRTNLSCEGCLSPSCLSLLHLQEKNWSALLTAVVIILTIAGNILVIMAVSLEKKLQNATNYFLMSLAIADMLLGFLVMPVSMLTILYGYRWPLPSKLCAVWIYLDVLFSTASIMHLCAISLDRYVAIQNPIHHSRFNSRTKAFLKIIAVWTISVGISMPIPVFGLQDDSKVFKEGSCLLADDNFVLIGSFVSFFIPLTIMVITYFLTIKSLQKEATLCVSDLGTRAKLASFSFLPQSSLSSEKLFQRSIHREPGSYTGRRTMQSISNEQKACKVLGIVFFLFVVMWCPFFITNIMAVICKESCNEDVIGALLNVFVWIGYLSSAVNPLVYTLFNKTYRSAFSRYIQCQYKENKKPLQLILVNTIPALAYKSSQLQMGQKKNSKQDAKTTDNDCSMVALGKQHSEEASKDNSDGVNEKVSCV
How it was run: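 Antagonist-mode intracellular calcium assay: DOI (4 nM) added after 5 min compound pre-incubation at room temperature to dye-loaded HTR2A-CHO cells. Fluorescence followed for 3 min, sampled every second.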

[12] = biological target: 5-hydroxytryptamine receptor 2A (Homo sapiens) (UniProt P28223); assay: 5-hydroxytryptamine receptor 2A (HTR2A) small molecule agonists, cell-based qHTS assay (AID 1963587); further: nearly all actives have a fitted effect of over 30% in size
How it was run: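 HTR2A-CHO cells, plated 18 h at 37 C/5% CO2, dye-loaded 1 h at 37 C; compounds in DMSO added by pin tool (agonist mode). Intracellular calcium flux read as kinetic fluorescence on FDSS over 2 min at 1 s intervals.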

[13] = biological target: Muscarinic acetylcholine receptor M1 (Homo sapiens) (UniProt P11229); assay: Cholinergic receptor muscarinic 1 (CHRM1) small molecule antagonists, cell-based qHTS assay (AID 1963588); further: nearly all actives have a fitted effect of over 40% in size
Muscarinic acetylcholine receptor M1 (Homo sapiens), sequence (P11229 whole entry, looked up): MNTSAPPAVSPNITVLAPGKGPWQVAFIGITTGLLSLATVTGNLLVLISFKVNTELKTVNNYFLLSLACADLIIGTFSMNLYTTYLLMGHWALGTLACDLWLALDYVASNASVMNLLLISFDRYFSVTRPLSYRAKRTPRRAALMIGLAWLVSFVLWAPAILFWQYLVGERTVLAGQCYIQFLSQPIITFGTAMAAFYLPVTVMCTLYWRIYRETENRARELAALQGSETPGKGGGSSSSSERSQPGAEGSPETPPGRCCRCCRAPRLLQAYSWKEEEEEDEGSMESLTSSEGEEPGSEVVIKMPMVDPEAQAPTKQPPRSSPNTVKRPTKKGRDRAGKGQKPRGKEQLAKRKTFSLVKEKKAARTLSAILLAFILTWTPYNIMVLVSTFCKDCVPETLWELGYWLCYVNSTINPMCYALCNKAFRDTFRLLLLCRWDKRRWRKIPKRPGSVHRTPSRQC
How it was run: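 CHRM1-CHO calcium-flux assay, antagonist mode. Cells were seeded 18 h, dye-loaded 1 h at 37 C and given compound for 5 min at RT, then acetylcholine was added at 50nM. FDSS fluorescence was read 3 min; 15 concentrations, three runs.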

[14] = biological target: Muscarinic acetylcholine receptor M1 (Homo sapiens) (UniProt P11229); assay: Cholinergic receptor muscarinic 1 (CHRM1) small molecule agonists, cell-based qHTS assay (AID 1963589); further: nearly all actives have a fitted effect of over 35% in size
How it was run: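 CHO cells stably expressing human CHRM1, seeded 18 h at 37 C/5% CO2, dye-loaded 1 h at 37 C, then given compound in agonist mode; intracellular calcium fluorescence read kinetically at 1 s intervals. Fifteen concentrations, three independent runs.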

[15] = cAMP Responsive Elements (CRE) small molecule agonists, cell-based qHTS assay (AID 1963590)
How it was run: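 CRE-bla HEK 293T cells in DMEM with 10% dialyzed FBS, NEAA, pyruvate and 25 mM HEPES were plated 18 h at 37 C/5% CO2, then exposed to compounds in DMSO for 3 h before LiveBLAzer B/G FRET substrate addition.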

[16] = cAMP Responsive Elements (CRE) small molecule antagonists, cell-based qHTS assay (AID 1963591; active means well fitted inhibition curve with a large enough effect in the signal ratio in the repeat runs, not every such curve was filed as active; the % refers to the signal ratio)
How it was run: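 CRE-bla HEK293T cells were plated 18 h at 37 °C/5% CO2, pinned with compound in DMSO, then stimulated with NKH477 at 0.25 uM final for 3 h. LiveBLAzer B/G FRET substrate was added and plates incubated 2 h at room temperature.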

[17] = biological target: D(2) dopamine receptor (Homo sapiens) (UniProt P14416); assay: Dopamine D2 receptor (DRD2) small molecule agonists, cell-based qHTS assay (AID 1963594); further: nearly all actives have a fitted effect of over 35% in size
D(2) dopamine receptor (Homo sapiens), sequence (P14416 whole entry, looked up): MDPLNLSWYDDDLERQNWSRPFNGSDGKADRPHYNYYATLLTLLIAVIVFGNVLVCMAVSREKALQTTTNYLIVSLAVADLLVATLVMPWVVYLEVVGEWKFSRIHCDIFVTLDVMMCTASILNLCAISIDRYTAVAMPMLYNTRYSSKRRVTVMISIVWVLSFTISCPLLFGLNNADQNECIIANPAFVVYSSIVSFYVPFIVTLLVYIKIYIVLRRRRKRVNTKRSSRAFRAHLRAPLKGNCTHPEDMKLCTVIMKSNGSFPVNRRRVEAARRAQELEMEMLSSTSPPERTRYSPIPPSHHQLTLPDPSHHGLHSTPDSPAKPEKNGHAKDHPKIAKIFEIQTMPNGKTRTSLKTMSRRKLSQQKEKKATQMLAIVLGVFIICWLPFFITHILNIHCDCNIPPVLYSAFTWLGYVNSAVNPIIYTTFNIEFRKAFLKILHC
How it was run: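 HEK293 cells stably expressing DRD2 were cultured 24 h at 37 C, then given Ro20-1724 (0.1 mM final) and compounds for 10 min at room temperature. NKH477 (200nM) was then added for 30 min. cAMP was read by HTRF.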

[18] = biological target: D(2) dopamine receptor (Homo sapiens) (UniProt P14416); assay: Dopamine D2 receptor (DRD2) small molecule antagonists, cell-based qHTS assay (AID 1963595; active means well fitted inhibition curve with a large enough effect in the signal ratio in the repeat runs, with a control signal flat; the % refers to the signal ratio)
How it was run: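 Readout: HTRF cAMP, cAMP-d2 competing with cellular cAMP for anti-cAMP cryptate, read after 1 h. Cells: DRD2-HEK293. Conditions: 0.1 mM Ro20-1724, 12 nM quinpirole, 200 nM NKH477, 30 min RT.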

[19] = biological target: Beta-2 adrenergic receptor (Homo sapiens) (UniProt P07550); assay: Adrenergic beta2 receptor (ADRB2) small molecule antagonists, cell-based qHTS assay (AID 1963592); further: series mostly up to about 92 µM; nearly all actives have a fitted effect of over 50% in size
Beta-2 adrenergic receptor (Homo sapiens), sequence (P07550 whole entry, looked up): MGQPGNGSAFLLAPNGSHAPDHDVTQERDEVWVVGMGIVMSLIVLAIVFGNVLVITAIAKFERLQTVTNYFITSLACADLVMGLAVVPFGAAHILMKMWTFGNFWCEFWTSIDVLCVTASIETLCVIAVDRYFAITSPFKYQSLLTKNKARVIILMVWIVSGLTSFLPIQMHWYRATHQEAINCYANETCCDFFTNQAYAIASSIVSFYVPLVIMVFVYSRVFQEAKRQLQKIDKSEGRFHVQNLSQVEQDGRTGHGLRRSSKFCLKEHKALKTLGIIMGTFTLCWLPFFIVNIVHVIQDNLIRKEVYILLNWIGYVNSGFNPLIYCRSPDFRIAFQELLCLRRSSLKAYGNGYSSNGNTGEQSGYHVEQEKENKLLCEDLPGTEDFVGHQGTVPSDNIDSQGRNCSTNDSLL
How it was run: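 Cells (CHO, stable ADRB2 overexpression) incubated 18-20hr at 37C; compounds added from DMSO; agonist mix (1nM isoproterenol, 100uM IBMX, 25uM Ro-20-1724) added; 0.5hr RT; d2-cAMP and anti-cAMP-cryptate added; 1hr RT; 665/615 nm read.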

[20] = biological target: Beta-2 adrenergic receptor (Homo sapiens) (UniProt P07550); assay: Adrenergic beta2 receptor (ADRB2) small molecule agonists, cell-based qHTS assay (AID 1963593);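 further: CHO cells stably overexpressing human ADRB2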
How it was run: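 CHO cells stably over-expressing ADRB2 were plated overnight at 37C, then dosed with compounds plus a stimulation mix containing 100uM IBMX and 25uM Ro-20-1724 for 0.5hr at room temperature. cAMP was measured by HTRF competition, 1hr.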

SMILES	Potency [1]	Potency [2]	Potency [3]	outcome [4]	outcome [5]	Potency [6]	Potency [7]	Potency [8]	Potency [9]	Potency [10]	Potency [11]	Potency [12]	Potency [13]	Potency [14]	Potency [15]	Potency [16]	Potency [17]	Potency [18]	Potency [19]	Potency [20]
Nc1cc(Cl)c(O)c(Cl)c1	inactive	54.5 µM (active)	inactive	inactive	inactive	inactive	inactive	inactive	inactive	inactive	inactive	inactive	inactive	inactive	–	–	–	–	–	–
CCNC(=O)C(C)OC(=O)Nc1ccccc1 (stereo unspecified)	inactive	inactive	inactive	inactive	inactive	inactive	inactive	inactive	inactive	inactive	inactive	inactive	inactive	inactive	inactive	inactive	inactive	inactive	–	–
CCC1=C(C)CN(C(=O)NCCc2ccc(S(=O)(=O)NC(=O)NC3CCC(C)CC3)cc2)C1=O (stereo unspecified)	inactive	inactive	inactive	inactive	inactive	inactive	inactive	inactive	inactive	inactive	–	–	–	–	–	–	inactive	inactive	inactive	–
CCOC(=O)/C=C/C(=O)O	inactive	61.1 µM (active)	inactive	inactive	inactive	inactive	inactive	inactive	inactive	inactive	inactive	inactive	inactive	inactive	inactive	inactive	inactive	–	inactive	inactive
CCCC(C)C	inactive	inactive	inactive	inactive	inactive	inactive	inactive	inactive	inactive	inactive	inactive	inactive	inactive	inactive	inactive	inactive	inactive	inactive	inactive	–
CC(=O)OC(C)(C)Cc1ccccc1	inactive	inactive	inactive	inactive	inactive	inactive	inactive	inactive	inactive	inactive	inactive	inactive	inactive	inactive	inactive	inactive	inactive	–	–	–
ClC(Cl)(Br)Br	inactive	inactive	inactive	inactive	inactive	inactive	inactive	inactive	inactive	inactive	inactive	inactive	inactive	inactive	inactive	inactive	inactive	inactive	inactive	–
Cc1cc(C(C)(C)C)c(O)c(C)c1Cn1c(=O)n(Cc2c(C)cc(C(C)(C)C)c(O)c2C)c(=O)n(Cc2c(C)cc(C(C)(C)C)c(O)c2C)c1=O	inactive	inactive	inactive	inactive	inactive	inactive	inactive	inactive	inactive	inactive	inactive	inactive	inactive	inactive	inactive	inactive	inactive	inactive	inactive	inactive
O=C(/C=C/c1ccc(O)c(O)c1)O[C@@H]1C[C@](O)(C(=O)O)C[C@@H](O)[C@H]1O	inactive	inactive	inactive	inactive	inactive	inactive	inactive	inactive	inactive	inactive	inactive	inactive	inactive	inactive	inactive	inactive	inactive	–	–	–
N#Cc1ccc(C(=O)O)cc1	inactive	inactive	inactive	inactive	inactive	inactive	inactive	inactive	inactive	inactive	inactive	inactive	inactive	inactive	inactive	–	inactive	inactive	inactive	–
COc1ccc(OC)c(OC)c1	inactive	inactive	inactive	inactive	inactive	inactive	inactive	inactive	inactive	inactive	inactive	inactive	inactive	inactive	inactive	inactive	inactive	inactive	inactive	–
Cc1ccc(C(=O)c2ccc(CC(=O)O)n2C)cc1	inactive	inactive	inactive	inactive	inactive	inactive	inactive	inactive	inactive	inactive	–	–	–	–	–	inactive	inactive	inactive	inactive	inactive
CCC(CC)C(=O)O	inactive	inactive	inactive	inactive	inactive	inactive	inactive	inactive	inactive	inactive	inactive	inactive	inactive	inactive	inactive	inactive	–	inactive	inactive	–
